High-throughput results deposited in PubChem BioAssay by National Center for Advancing Translational Sciences (NCATS).
LmPK inh: qHTS Assay for Inhibitors of Leishmania Mexicana Pyruvate Kinase (LmPK); Q27686; purified LmPK, Kinase-Glo ATP luminescence, 1 h; Potency, µM (doses to about 57.5 µM), for inactives: top-dose activity change, negative = inhibition, usual class: inhibitors; 290,000 compounds, 0.37% hits; further: potency means the concentration at half of the fitted maximal effect; on the % scale 0 is the no-effect control and ±100 the full control effect
Target sequence (Q27686 whole entry, looked up): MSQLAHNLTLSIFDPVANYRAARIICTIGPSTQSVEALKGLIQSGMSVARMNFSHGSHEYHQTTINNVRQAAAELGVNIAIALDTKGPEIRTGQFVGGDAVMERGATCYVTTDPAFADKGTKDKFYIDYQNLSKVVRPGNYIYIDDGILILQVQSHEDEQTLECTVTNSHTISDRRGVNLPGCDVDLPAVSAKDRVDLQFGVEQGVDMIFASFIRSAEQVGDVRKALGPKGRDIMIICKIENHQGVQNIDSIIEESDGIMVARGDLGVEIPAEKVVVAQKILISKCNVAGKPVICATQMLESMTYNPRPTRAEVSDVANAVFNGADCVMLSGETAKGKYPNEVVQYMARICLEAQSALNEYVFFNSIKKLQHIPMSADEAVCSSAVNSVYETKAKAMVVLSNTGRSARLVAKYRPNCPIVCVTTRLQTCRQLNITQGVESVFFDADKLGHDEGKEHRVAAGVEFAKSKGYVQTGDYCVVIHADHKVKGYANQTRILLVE
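0.1 nM LmPK, 0.5 mM PEP, 0.1 mM ADP; 50 mM imidazole pH 7.2, 7 mM MgCl2, 50 mM KCl; 1 h RT. Kinase-Glo luminescence readout, normalized to no-enzyme (full inhibition) and uninhibited wells.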
Pf growth 48h: Primary qHTS for delayed death inhibitors of the malarial parasite plastid, 48 hour incubation; P. falciparum luciferase growth in erythrocytes, 48 h; Potency, µM (highest dose often 28.7 µM), for the others: at the highest dose activity change, negative = inhibition, actives largely listed as inhibitors; 310,000 compounds, 5.9% hits; further: potency means the concentration at half of the fitted maximal effect; on the % scale 0 is the no-effect control and ±100 the full control effect
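Luminescence readout; reporter = integrated firefly luciferase in P. falciparum. RBC culture at 2% hematocrit, 0.1% parasitemia final, 37 C/5% CO2; decreased signal taken as growth inhibition.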
Shiga inhibitor: A qHTS for Small Molecule Inhibitors of Shiga Toxin; Vero cells, Shiga toxin protein synthesis inhibition reporter; inhibition, % at 38.7 µM; 290,000 compounds, 9.2% hits; AID 2315, 2010; in the data active means inhibition mostly above about 28%, no sharp cut-off; inactive means mostly below about 43%; further: 0% is about no effect
Cycloheximide cs: Cycloheximide Counterscreen for Small Molecule Inhibitors of Shiga Toxin | cell reporter, cycloheximide protein synthesis inhibition counterscreen | max response, % | 300,000 compounds, 12% hits | AID 2314, 2010; in the data active means max response mostly above about 13%, no sharp cut-off; inactive means mostly below about 14%; further: read at 38.3 µM for the half of the compounds with a filed dose; 0% is about no effect
Pf growth 96h: Primary qHTS for delayed death inhibitors of the malarial parasite plastid, 96 hour incubation; Potency, µM (series often up to 28.7 µM), inactives show at the top dose activity change, negative = inhibition, most hits filed as inhibitors; AID 504834, 2011; 320,000 compounds, 6.9% hits; P. falciparum luciferase reporter growth, 96 h; further: potency means the concentration at half of the fitted maximal effect; on the % scale 0 is the no-effect control and ±100 the full control effect
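Plates of compound plus infected erythrocytes (2% hematocrit, 0.05% parasitemia final) incubate 96 hours, 37 C, 5% CO2. Detection reagent added; reduced luminescence from the parasites' luciferase reporter flags inhibition.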
Active calls of the source: *; i = inactive; ? = inconclusive; . = not tested or not shown. In the library only some 22% were active in any assay of this set; here they are far more common. Unless noted, the call rests on the fitted dose curve; in most records, active means well fitted inhibition curve with a large enough effect; inconclusive means small, poorly fitted or top-dose-only effect, or another doubt; inactive means no such curve, though single readings can be large or run the other way.

SMILES	LmPK inh	Pf growth 48h	Shiga inhibitor	Cycloheximide cs	Pf growth 96h
Cn1cccc1/C=N/NC(=O)c1cccs1	-12%	80%	74*	42*	40%
CC(C)C(=O)NNC(=O)CN1CCN(c2nc(-c3ccccc3)cs2)CC1	5%	4%	-10	-3	9%
CC(=O)OCCCCCCCCCCC[N+]1(C)CCCCC1	6%	?	-5	-2	45%
Cc1ccc(NC(=O)c2ccc(OC(F)(F)F)cc2)cc1S(=O)(=O)N(C)C	2%	-29%	8	12*	?
CO/N=C/C(C#N)=C/c1cc(C(=O)c2ccccc2)cn1C	2%	?	-5	5	2.9µM*
CSC1=C(C#N)C(c2ccc(Cl)cc2)C2=C(CC(C)(C)CC2=O)N1 (centres undefined)	6%	7.4µM*	28	-5	17%
CC(Oc1ccc2c(c1)oc(=O)c1ccccc12)C(=O)NC(Cc1c[nH]c2ccc(O)cc12)C(=O)O (centres undefined)	-7%	20%	-2	-3	19%
Oc1ccccc1/C=N/Nc1nccnc1Cl	16µM*	.	106	38*	-11%
O=C(CN(CCc1ccccc1)C(=O)CNS(=O)(=O)c1ccc(F)cc1)NCC1CCCO1 (centres undefined)	2%	-11%	20	3	?
O=C(Cn1ncc2c([nH]c3ccccc32)c1=O)N1CCN(c2ccccn2)CC1	-1%	-14%	-4	0	1.3µM*
O=C1C(Cl)=C(N2CCCCCC2)C(=O)N1c1ccccc1	1%	-26%	46	25*	-13%
COc1ccc(C(C)NC(=O)c2cccc([N+](=O)[O-])c2)cc1OC (centres undefined)	-4%	?	-9	-2	?
O=S(=O)(c1ccccc1)N1N=C(c2ccc(Br)cc2)CC1c1ccco1 (centres undefined)	-3%	?	19	12	?
CC(C)CCNc1nc(N)c([N+](=O)[O-])c(N2CCCCCC2)n1	13%	3.7µM*	-8	11	2.1µM*
CN(C)/C=N/c1[nH]ncc1C#N	1%	i	28	-9	-5%
S=C(Nc1ccccc1)N1CCN(C(=S)Nc2ccccc2)CC1	13%	0%	-9	-2	5.2µM*
O=C(O)c1ccccc1Nc1ccc(CCc2ccc(Cl)c(Cl)c2)cc1	.	.	27*	16*	.
CC(C)(C)NC[C@H](O)CSc1nc(-c2ccc(C(N)=O)s2)cs1	.	?	.	.	11µM*
CCc1cccc(OCC2Cn3c(nc4c3c(=O)n(C)c(=O)n4C)O2)c1 (centres undefined)	0%	16%	19	-1	?
O=C(Cn1cnc2ccccc21)c1ccccc1	1%	16%	19	2	?
Cc1ccc(-c2cc(C(=O)N/N=C/c3ccco3)[nH]n2)cc1	0%	12µM*	33	19	-8%
CCCCNc1nc2ccccc2n1CC(=O)Nc1c(C)cccc1CC	3%	-24%	-3	-4	?
Cc1cc(C)n2nc(SCC(=O)N(C)c3c(N)n(Cc4ccccc4)c(=O)[nH]c3=O)nc2n1	2%	3%	-3	8	28%
CC1CCC(NC(=O)c2cc(S(=O)(=O)N3CCCCC3)ccc2N2CCOCC2)CC1 (centres undefined)	.	9.3µM*	.	.	?
CCc1ccc(NC(=O)c2cc(-c3cccs3)on2)cc1	-5%	310%	100*	38*	-15%
SMILES	LmPK inh	Pf growth 48h	Shiga inhibitor	Cycloheximide cs	Pf growth 96h
CCCOc1ccc(CSc2nnc(CCC)n2N)cc1	4%	11%	18	11	.
CC1=NN(c2ccccc2)C(=O)C1N=Nc1ccccc1 (centres undefined)	5%	251%	109*	21*	?
COC(=O)[C@@]12CCCCN1[C@H](c1ccc(-c3ccc(OC)cc3)c(OC)c1)[C@@H]1C(=O)N(C)C(=O)[C@@H]12	.	9.3µM*	.	.	7.4µM*
O=C(NCc1ccccc1)c1cc2ccccc2oc1=O	1%	28%	44*	50*	-29%
COc1ccccc1N1CCN(C(=O)CSc2ccc3c(C)cc(C)nc3n2)CC1	0%	10µM*	-12	6	48%
COc1ccc(C)cc1S(=O)(=O)N1CCN(C(=O)c2ncoc2-c2ccc(C)cc2)CC1	-2%	1%	-3	-7	14%
O=C1N(Cc2cccnc2)C[C@@H]2C[C@@H](c3ccc(C(F)(F)F)cc3)N3CCC[C@@]123	9%	?	-2	1	?
CSc1ccc(S(=O)(=O)NCc2ccc(Cl)cc2Cl)cc1	8%	.	-12	-4	53%
COc1ccc(C(=O)NCC(=O)N/N=C/c2cccc(OC(=O)c3ccco3)c2)cc1OC	-12%	-4%	43	33*	-14%
Cc1cc(Br)c2nc3c(c(C(=O)O)c2c1)CCCCC3	-4%	-3%	-5	0	8.3µM*
CS(=O)(=O)N1N=C(c2cccs2)CC1c1ccc(Cl)o1 (centres undefined)	-11%	36%	66*	36*	35%
Cc1ccc(NC(=O)Nc2ccon2)cc1	-12%	67%	66*	40*	56%
COc1ccccc1CN(Cc1nc2ccccc2c(=O)[nH]1)S(=O)(=O)c1ccc(C)cc1	-6%	5.9µM*	-21	-6	.
CCn1c(=O)c([N+](=O)[O-])c(NC2CCS(=O)(=O)C2)c2ccccc21 (centres undefined)	-5%	0%	-23	-1	-5%
O=C(CS(=O)CC(=O)NC12CC3CC(CC(C3)C1)C2)Nc1ccc(F)cc1 (centres undefined)	-2%	13%	-5	-3	?
O=C1OC(C(=O)Nc2nccs2)Cc2ccccc21 (centres undefined)	-4%	.	3	9	8%
CCOc1ccc(CC(=O)NCC2(N3CCCCC3)CCCCC2)cc1	0%	-9%	4	-1	-10%
CC(C)C1(CCNC(=O)c2cccs2)CCOC(C)(C)C1 (centres undefined)	1%	?	-13	-2	?
COc1ccc(C(=O)/C=C/C(=O)N(Cc2ccc3c(c2)OCO3)C(C(=O)NC2CCCCC2)c2ccncc2)c(O)c1 (centres undefined)	1%	5.2µM*	-3	-2	15%
CC(=O)Nc1cccc(NC(=O)CSc2nc3c(=O)n(C)c(=O)n(C)c3n2C)c1	.	2%	.	.	-17%
CC(Oc1ccccc1F)C(=O)Nc1ccc2ccccc2c1 (centres undefined)	1%	74%	80*	45*	67%
CCCCn1nc(C(=O)NNC(=O)c2ccncc2)c2ccccc2c1=O	-4%	12%	20*	40*	?
O=C(NCCc1csc(-c2ccccc2)n1)c1ccc(Br)o1	3%	-2%	9	-3	21%
